IEC-6 tox-1: counter-screen for KLF5 inhibitors: cytotoxicity in IEC-6 cells. IEC-6 cytotoxicity, luminescence viability. inhibition, % at 5 µM. 0.78% of 290,000 active
APP transl inh: APP translation inhibition; 0.82% of 190,000 active; AID 1285; SH-SY5Y APP 5'UTR-luciferase reporter, luminescence; inhibition, % at 2 µM;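 active = inhibition above a set limit, derived from the sample mean plus 3 SD, cut at about 45% in these data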
Ba/F3 V617F tox: lowers viability of Ba/F3 cells expressing EpoR and JAK2V617F; ATP luminescence; inhibition, % at 5.6 µM; 1.1% of 220,000 active;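 active = inhibition above the campaign mean plus 3 SD over all tested compounds, cut at about 24% in these data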;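 note: cytokine-independent growth of Ba/F3 cells driven by EpoR plus mutant JAK2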
KLF5 inhibitor: inhibitors of KLF5 expression; DLD-1 KLF5 promoter-luciferase reporter, luminescence; inhibition, % at 5 µM; 0.23% of 290,000 active; AID 1700;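 active = inhibition above a per-plate limit of that plate's mean compound inhibition plus 3 SD, cut at about 60% in these data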;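 note: higher means less KLF5 promoter-driven luciferase light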
BaF3 parental: parental Ba/F3 viability inhibition as JAK2V617F counter-screen; CellTiter-Glo ATP luminescence; AID 1486; inhibition, % at 5.6 µM; 1.1% of 220,000 active;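 active = inhibition above a per-campaign cutoff, the mean inhibition of all tested compounds plus 3 SD, cut at about 27% in these data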
aSyn UTR inh: 5' untranslated region of α-synuclein, MLPCN primary screen; alpha-synuclein 5'UTR reporter, inhibitor activity; inhibition, % (tested at 7.5 µM); 0.82% of 300,000 active; in the data active = inhibition above about 60%;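 note: H4 neuroglioblastoma cells stably carrying SNCA 5'UTR luciferase fusion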
KLF5 inh confirm: KLF5 inhibition, confirmation assay; DLD-1 KLF5 promoter firefly luciferase reporter, luminescence; 79% of 610 active; AID 1834; inhibition, % at 4 µM; shares compounds with KLF5 inhibitor;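 active = inhibition above a set limit taken from the earlier primary screen, cut at about 63% in these data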
IEC-6 tox-2: kills rat IEC-6 cells in KLF5 counter-screen | shares compounds with KLF5 inhibitor | IEC-6 rat intestinal cells, viability luminescence | inhibition, % at 4 µM | 56% of 610 active | AID 1905; in the data active = inhibition above about 23%;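 note: cells exposed to compounds for 48 hours before viability read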
IEC-6 cytotox cf: confirmation of cytotoxic compounds in rat IEC-6 intestinal epithelial cells | shares compounds with IEC-6 tox-1 | IEC-6 rat intestinal epithelial viability, luminescence | inhibition, % at 5 µM | 63% of 1,900 active | AID 1907
Each line names hits and unclear results; the compound was inactive in the other large screens (follow-up assays come after a bar, where shown). Sampled rows, rich in hits. Any-hit rate of the full collection: about 2.2%. Cut-off read from the data, not from the text of the source, unless noted: active = inhibition above about 22%; inactive = the rest.

Cc1cccc(CS(=O)(=O)Cc2ccc(C(=O)NC(C)c3ccccc3)o2)c1 (stereo unspecified)	none (no result: APP transl inh, Ba/F3 V617F tox, BaF3 parental)
Cc1coc2c1C(=O)C(=O)c1c-2ccc2c(C)cccc12	none (no result: IEC-6 tox-1, APP transl inh, Ba/F3 V617F tox, KLF5 inhibitor, BaF3 parental)
COc1ccc(-c2cc(C(=O)Nc3cccnc3)c3ccccc3n2)cc1OC	none (no result: APP transl inh, Ba/F3 V617F tox, BaF3 parental)
Cc1cc(C[n+]2ccsc2N)c2ncccc2c1	none (no result: APP transl inh)
COC(=O)C1=C(CN2CCCc3ccccc32)NC(=O)NC1c1ccc(F)cc1 (stereo unspecified)	KLF5 inhibitor 85, aSyn UTR inh 79 | KLF5 inh confirm 72 | IEC-6 tox-2 inactive
COc1ccc(S(=O)(=O)NCc2ccccn2)cc1NC(=O)c1ccccc1F	IEC-6 tox-1 76, KLF5 inhibitor 64 (no result: APP transl inh, Ba/F3 V617F tox, BaF3 parental) | KLF5 inh confirm 81 | IEC-6 tox-2 53 | IEC-6 cytotox cf 52
CCCn1c(C)cs/c1=N\C(=S)Nc1ccccc1	KLF5 inhibitor 118 | KLF5 inh confirm inactive | IEC-6 tox-2 inactive
O=C(Nc1cccc(C(=O)O)c1)Nc1ccc2c(c1)OCO2	KLF5 inhibitor 96, aSyn UTR inh 99 (no result: APP transl inh, Ba/F3 V617F tox, BaF3 parental) | KLF5 inh confirm 89 | IEC-6 tox-2 inactive
O=C(Nc1ccc(N2CCOCC2)cc1)c1nc2ccccc2s1	none (no result: APP transl inh)
CC1=Nc2cc(C(=O)NCc3ccco3)ccc2Sc2ccc(C)cc21	IEC-6 tox-1 80, APP transl inh 96, Ba/F3 V617F tox 84, KLF5 inhibitor 68, BaF3 parental 80, aSyn UTR inh 101 | KLF5 inh confirm 83 | IEC-6 tox-2 62
CC(C)CN(C(=O)COC(=O)c1ccc(Br)o1)c1c(N)n(Cc2ccccc2)c(=O)[nH]c1=O	none (no result: IEC-6 tox-1, APP transl inh, Ba/F3 V617F tox, KLF5 inhibitor, BaF3 parental)
COc1ccc(C(=O)NN=C2CCCC2)cc1OC	none (no result: APP transl inh, Ba/F3 V617F tox, BaF3 parental)
CCc1ccc(S(=O)(=O)/N=C2\C=C(Nc3ccc(O)cc3)C(=O)c3ccccc32)cc1	IEC-6 tox-1 102, KLF5 inhibitor 96, aSyn UTR inh 101 (no result: APP transl inh, Ba/F3 V617F tox, BaF3 parental) | KLF5 inh confirm 69 | IEC-6 tox-2 60 | IEC-6 cytotox cf 67
O=S(=O)(c1cc(O)ccc1O)c1cccc2c(S(=O)(=O)c3cc(O)ccc3O)cccc12	none (no result: IEC-6 tox-1, APP transl inh, Ba/F3 V617F tox, KLF5 inhibitor, BaF3 parental)
O=[N+]([O-])c1ccc(N/N=C/c2sc(N3CCOCC3)nc2-c2ccccc2)c(S(=O)(=O)Nc2ccccc2Cl)c1	none (no result: aSyn UTR inh)
COC(=O)c1ccc(Oc2cc(C)nc(-n3nc(C)cc3C)n2)cc1	IEC-6 tox-1 23, APP transl inh 94, Ba/F3 V617F tox 74, KLF5 inhibitor 82, BaF3 parental 66, aSyn UTR inh 65 | KLF5 inh confirm 81 | IEC-6 tox-2 inactive | IEC-6 cytotox cf 45
CC(=O)Nc1cccc(NC(=O)CSc2ccc(-c3ccccn3)nn2)c1	none
Cc1cccc(/C=N/NC(=O)c2ccc3c(c2)OCCO3)c1O	IEC-6 tox-1 99, KLF5 inhibitor 70 (no result: APP transl inh, Ba/F3 V617F tox, BaF3 parental) | KLF5 inh confirm inactive | IEC-6 tox-2 inactive | IEC-6 cytotox cf inactive
Cc1ccc(S(=O)(=O)Oc2ccccc2/C=N/N=C(N)N)cc1	none
O=c1cc(-c2ccccc2)[nH]c2ccccc12	IEC-6 tox-1 84, APP transl inh 94, Ba/F3 V617F tox 82, KLF5 inhibitor 65, BaF3 parental 79, aSyn UTR inh 68 | KLF5 inh confirm 83 | IEC-6 tox-2 57
Cn1nc(-c2ccc(Cl)cc2)nc2c(=O)n(C)c(=O)nc1-2	IEC-6 tox-1 97.5, Ba/F3 V617F tox 94.9, KLF5 inhibitor 90.5, BaF3 parental 85.4, aSyn UTR inh 110.4 | KLF5 inh confirm 113.3 | IEC-6 tox-2 63.2 | IEC-6 cytotox cf 77.5
O=C(Nc1nc(-c2ccccn2)cs1)c1ccccc1-n1cnnn1	IEC-6 tox-1 90, Ba/F3 V617F tox 66, KLF5 inhibitor 71, BaF3 parental 63, aSyn UTR inh 98 (no result: APP transl inh) | KLF5 inh confirm 76 | IEC-6 tox-2 59 | IEC-6 cytotox cf 70
CC(C)OC(=O)/C(C#N)=C/c1cn(C)c2ccccc12	none (no result: APP transl inh)
Cc1c(C(=O)NCC2CCCO2)oc2ccc(S(=O)(=O)N3CCCC3)cc12 (stereo unspecified)	none
OCCN(CCO)CC(O)COc1ccc(Br)cc1 (stereo unspecified)	none (no result: APP transl inh)
